# Data published in PMC5540273 (PLoS ONE, 2017).
# Experiments:
# Settings in all cases: concentration: 1 μM, replicates: in singlicate; n = 1
# CAMK1 = test system: CAMK1
# CAMK2A = test system: CAMK2A
# CAMK2B = test system: CAMK2B
# CAMK2D = test system: CAMK2D
# CAMK2G = test system: CAMK2G
# CAMK4 = test system: CAMK4
# CAMKK1 = test system: CAMKK1
# CAMKK2 = test system: CAMKK2
# CASK = test system: CASK
# CDC2L1 = test system: T1, CDC2L1
# T1 construct: gene CDK11B
# CDC2L2 = test system: CDC2L2
# CDC2L5 = test system: T2, CDC2L5
# T2 construct: gene CDK13
# CDK11 = test system: T3, CDK11
# T3 construct: gene CDK19
# CDK2 = test system: CDK2
# CDK3 = test system: CDK3
# CDK4-cyclinD1 = test system: CDK4-cyclinD1
# CDK4-cyclinD3 = test system: CDK4-cyclinD3
# CDK4 = test system: CDK4
# CDK5 = test system: CDK5
# CDK7 = test system: CDK7
# 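Note: KINOMEscan kinase panel screen.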
Structure (SMILES),%Inh (CAMK1),%Inh (CAMK2A),%Inh (CAMK2B),%Inh (CAMK2D),%Inh (CAMK2G),%Inh (CAMK4),%Inh (CAMKK1),%Inh (CAMKK2),%Inh (CASK),%Inh (CDC2L1),%Inh (CDC2L2),%Inh (CDC2L5),%Inh (CDK11),%Inh (CDK2),%Inh (CDK3),%Inh (CDK4-cyclinD1),%Inh (CDK4-cyclinD3),%Inh (CDK4),%Inh (CDK5),%Inh (CDK7)
c1ccc(Oc2ccc(Nc3ccnc4cc(-c5ccc(CN6CCCCC6)o5)ccc34)cc2)nc1 [GW567143],28%,0%,0%,0%,0%,0%,0%,0%,49%,0%,9%,0%,0%,0%,7%,0%,0%,18%,0%,45%
CC(=O)Nc1cn2nc(Oc3cccc(NC(=O)c4cccc(C(F)(F)F)c4)c3)ccc2n1,19%,0%,15%,1%,0%,0%,0%,0%,17%,7%,14%,0%,29%,2%,24%,0%,0%,0%,0%,0%
COC(=O)Nc1nc2ccc(Oc3ccc(CC(=O)Nc4cc(C(F)(F)F)ccc4F)cc3)cc2[nH]1 [GW680903],2%,0%,0%,1%,12%,0%,0%,9%,0%,0%,8%,0%,0%,0%,11%,27%,4%,10%,0%,0%
CN(c1ccc(NC(=O)N2CCN(CCCN3CCOCC3)CC2)cc1)c1ccnc(Nc2ccc(CS(C)(=O)=O)cc2)n1.Cl [GW830899],0%,0%,0%,1%,0%,0%,19%,0%,0%,2%,1%,0%,0%,0%,18%,0%,0%,0%,0%,0%
N#Cc1cnc2cc(-c3cnc(CNCCN4CCOCC4)s3)ccc2c1Nc1ccc(Oc2ccccc2)cc1 [GW664114],22%,0%,0%,21%,0%,0%,48%,3%,15%,0%,6%,0%,0%,0%,7%,0%,4%,10%,0%,15%
Cc1ccc(NC(=O)c2cccc(N3CCCCC3)c2)cc1-c1ccc(C(=O)NCC2CC2)cc1 [GSK1917008],9%,0%,0%,0%,21%,1%,26%,11%,18%,22%,8%,0%,8%,2%,8%,0%,1%,0%,2%,0%
Cc1ccc(O)cc1Nc1ccnc2cc(-c3ccc(CN4CCCCC4)o3)ccc12 [GW557777],4%,0%,13%,10%,8%,0%,10%,9%,2%,20%,4%,0%,7%,0%,8%,0%,7%,0%,0%,0%
Cc1cccc(Nc2nc(N[C@H]3CCCC[C@H]3N)ncc2C(N)=O)c1.Cl [GSK986310],54%,0%,0%,16%,33%,72%,22%,26%,56%,0%,11%,0%,24%,0%,24%,0%,1%,0%,5%,48%
Nc1cccc(-c2ccc3c(N)n[nH]c3c2)c1 [GSK2193613],29%,0%,0%,11%,26%,0%,2%,13%,13%,7%,16%,0%,8%,1%,0%,13%,0%,0%,0%,15%
O=C(Nc1n[nH]c2nc(-c3ccccc3)ccc12)C1CC1 [SB-708999],3%,0%,0%,100%,17%,0%,6%,13%,14%,0%,0%,27%,0%,45%,35%,61%,0%,12%,2%,10%
